{
  "source": "ChEMBL document CHEMBL4513216",
  "about": "“Probing the Open Global Health Chemical Diversity Library for Multistage-Active Starting Points for Next-Generation Antimalarials” (ACS Infect Dis, 2020)",
  "note": "Out of some 68,000 compounds screened, about 2,700 (4%) showed an effect of 50% or more. The sample as a whole holds a higher share of strong results than the screen did.",
  "data": [
    {"test_system": "Plasmodium berghei", "assay": "Screen against P. berghei liver stage (PbLuc), transformed with Luciferase, at 2uM", "assay_type": "functional, HepG2", "conditions": "tested at 2 uM", "units": {"INHIBITION": "%"}, "values": [
      {"compound": "CSc1nccc(N2CCC(NCc3ccc4nsnc4c3)CC2)n1", "INHIBITION": -60.25},
      {"compound": "CCCN1CCCC2(CCN(S(=O)(=O)c3cccnc3)C2)C1=O", "note": "(stereo unspecified)", "INHIBITION": 11.9},
      {"compound": "CCC(CO)NCc1ccc(-c2ccccc2)o1", "note": "(stereo unspecified)", "INHIBITION": 12.02},
      {"compound": "COc1ccc(-c2cnc(CN3CCn4c(C)nnc4C3)o2)cc1", "INHIBITION": -19.76},
      {"compound": "COCC(=O)N1C[C@H]2CN(Cc3csc(C)n3)C(=O)[C@H]2C1", "INHIBITION": -6.13},
      {"compound": "Cc1ccsc1C(=O)NC(C)c1ccc2c(c1)CCC(=O)N2", "note": "(stereo unspecified)", "INHIBITION": 0.48},
      {"compound": "Cc1cc(NC(=O)CN2CCCC2c2noc(C3CC3)n2)n(C)n1", "note": "(stereo unspecified)", "INHIBITION": -30.39},
      {"compound": "COCC1Cn2nnc(-c3cnn(C)c3)c2CN1Cc1ccc(C)o1", "note": "(stereo unspecified)", "INHIBITION": 56.76},
      {"compound": "O=C(CN1CCC(Nc2ncccn2)CC1)Nc1ccccc1", "INHIBITION": 36.28},
      {"compound": "CC(NCc1c(C(C)C)nn(C)c1N(C)C)C(=O)NC1CCCC1", "note": "(stereo unspecified)", "INHIBITION": 10.04},
      {"compound": "CCc1nc(CN2CCCN(c3ncnc4ccccc34)CC2)no1", "INHIBITION": -50.34},
      {"compound": "CC(O)CN(C)S(=O)(=O)c1ccc(C#N)cc1F", "note": "(stereo unspecified)", "INHIBITION": 34.18},
      {"compound": "COCCN(CC(F)F)c1cc(COC)nc2ncnn12", "INHIBITION": 69.52},
      {"compound": "CCc1[nH]ncc1C(=O)N1CCCC(n2nc(C)cc2C)C1", "note": "(stereo unspecified)", "INHIBITION": 12.75},
      {"compound": "Cc1cc(CNCCNS(C)(=O)=O)sc1Br", "INHIBITION": 20.76},
      {"compound": "O=S(=O)(c1ccccc1)N1C[C@@H]2COC[C@]2(CN2CCOCC2)C1", "INHIBITION": 29.19},
      {"compound": "CSCC(C)(O)CNS(=O)(=O)c1ccc(F)cc1", "note": "(stereo unspecified)", "INHIBITION": -40},
      {"compound": "Cc1ccc(C(=O)N2CC(C(N)=O)O[C@H](C)C2)c(C)c1", "note": "(stereo partly specified)", "INHIBITION": -3.25},
      {"compound": "CC(=O)N1CCCC1c1cc(N2CCN(CC3CC3)CC2)cc(C)n1", "note": "(stereo unspecified)", "INHIBITION": 6.89},
      {"compound": "COc1ccc(Cl)cc1-n1nc(C2CCCC2)nc1Cn1cnnn1", "INHIBITION": 31.51},
      {"compound": "CN(Cc1ccco1)Cc1cncc2c1CCN(S(C)(=O)=O)C2", "INHIBITION": 51.94},
      {"compound": "O=C(NC1CC1)[C@H]1CC[C@@H]2[C@@H](CCN2c2ncc(F)cn2)O1", "INHIBITION": 1.07},
      {"compound": "C[C@H]1C[C@@H]2CCN(C(=O)c3ccncc3)C[C@H]2O1", "INHIBITION": -15.25},
      {"compound": "COc1cccc2c1OCC(CNC(=O)CSc1ccccn1)C2", "note": "(stereo unspecified)", "INHIBITION": 33.11},
      {"compound": "CCN(Cc1ccncc1)C1CCCN(Cc2ccc(F)cc2Cl)C1", "note": "(stereo unspecified)", "INHIBITION": 32.26},
      {"compound": "O=C(Nc1cccc(CNCc2cccs2)c1)C1CCCC1", "INHIBITION": -5.15},
      {"compound": "COCC(=O)N1C[C@@H]2CCCO[C@@H]2[C@H](N(C)Cc2ccco2)C1", "INHIBITION": -17.76},
      {"compound": "Cc1cc(C)c(CNC(=O)N2CCN(c3cnccn3)CC2)c(=O)[nH]1", "INHIBITION": 63.95},
      {"compound": "CCOCCN1CCN(c2ccc(C#N)cn2)CC1", "INHIBITION": 13.14},
      {"compound": "O=S(=O)(Cc1c(F)cccc1Cl)NCCCN1CCCCCC1", "INHIBITION": 53.19},
      {"compound": "CCOc1ccccc1C(=O)N1CCCC1c1ncc2c(n1)CCNC2", "note": "(stereo unspecified)", "INHIBITION": -2.7},
      {"compound": "O=C(NCc1ccc(OCC2CC2)nc1)C1COc2ccccc2O1", "note": "(stereo unspecified)", "INHIBITION": 2.21},
      {"compound": "CCCS(=O)(=O)NCc1nc(C)cc(N2CCCC2)n1", "INHIBITION": 15.84},
      {"compound": "O=C(CC1CC1)NC[C@]12COC[C@H]1CN(c1ncccn1)C2", "INHIBITION": 22.36},
      {"compound": "Cc1ccc(N2CC[C@@H]3CN(Cc4cc[nH]n4)C[C@@H]3C2)nn1", "INHIBITION": 27.95},
      {"compound": "Cc1ccc(CN2CCOC3(CCN(C(=O)C4CC=CC4)CC3)C2)cc1", "INHIBITION": -41.1},
      {"compound": "C[C@@H]1CN(C(=O)c2cnc(C3CC3)nc2)CC[C@@]1(O)C1CCOCC1", "INHIBITION": 11.63},
      {"compound": "CCc1c(C)nc2cc(C3CCN(Cc4cccnc4)C3)nn2c1O", "note": "(stereo unspecified)", "INHIBITION": 31.56},
      {"compound": "O=C(NC[C@]12COC[C@H]1CN(Cc1ccco1)C2)c1ccccc1", "INHIBITION": -36.34},
      {"compound": "CN1CCCC1CCNC(=O)c1ccccc1-n1cc(CN)cn1", "note": "(stereo unspecified)", "INHIBITION": -10.49},
      {"compound": "CC[C@@H]1N(Cc2ccco2)CCC[C@]12CCC(=O)N2C", "INHIBITION": 53.46},
      {"compound": "CC(c1ccco1)N(C)C(=O)NCCOc1ccc(C#N)cc1", "note": "(stereo unspecified)", "INHIBITION": -6.73},
      {"compound": "c1ncn(CCNC2CCCN(Cc3noc(C4CC4)n3)C2)n1", "note": "(stereo unspecified)", "INHIBITION": 54.29},
      {"compound": "Cc1cc(CN2C[C@@H]3COC[C@]3(c3nnc(C)o3)C2)no1", "INHIBITION": -83.05},
      {"compound": "O=C(C1CC1)N(Cc1ccc2cc[nH]c2c1)C1CC1", "INHIBITION": 11.43},
      {"compound": "Cc1csc(N(C)C(=O)C2CC(=O)N(c3ccccc3Cl)C2)n1", "note": "(stereo unspecified)", "INHIBITION": -29.95},
      {"compound": "CCNC(c1ccc(C)cc1)c1cccnc1", "note": "(stereo unspecified)", "INHIBITION": -41.21},
      {"compound": "Cn1cc(C2CCCN2C(=O)COCCOc2ccccc2)cn1", "note": "(stereo unspecified)", "INHIBITION": -24.75},
      {"compound": "CC(C)COC1CCN(C(=O)c2ccc(C(F)(F)F)[nH]c2=O)CC1", "INHIBITION": -24.73},
      {"compound": "CC(=O)N(Cc1noc(C)n1)C1CCN(Cc2ccccn2)C1", "note": "(stereo unspecified)", "INHIBITION": 6.31},
      {"compound": "COCCN(Cc1ccc(C)o1)C(=O)Nc1ncc(C)s1", "INHIBITION": 62.51}
    ]}
  ]
}
